# Results filed as inconclusive are left out. Entries that show only a call come without a potency. Calls of active or inactive are those of the source. The call rests on the fitted dose curve; in most records, active means well fitted inhibition curve with a large enough effect; inconclusive means small, poorly fitted or top-dose-only effect; inactive means flat fitted curve, though single readings scatter.
# Biological target: Luciferin 4-monooxygenase (Photuris pensylvanica) (UniProt Q27757)
# Test: Secondary Assay for Luciferase (Kinase-Glo TM) Inhibition Counterscreen
# Settings: Kinase-Glo luciferase enzyme, luminescence; series mostly up to 58.1 µM
# Description: NIH Chemical Genomics Center [NCGC] Malcolm Walkinshaw, Hugh Morgan, Linda Gilmore University of Edinburgh, UK MLPCN Grant: 1 R03 MH085697-01 NCGC Assay Overview: Luciferase (Kinase-Glo, Promega Corporation) was assayed for its ability to generate light using ATP and luciferin as substrates. The ATP concentration in the assay (10 uM) was within the linear range of enzyme activity for the assay conditions used. This assay was used as an counter screen for human pyruvate kinase M2 isoform.
# NCGC Assay Protocol Summary: Four uL of substrate mix (final concentration, 50 mM imidazole pH 7.2, 50 mM KCl, 7 mM MgCl2, 10 uM ATP, 0.01% Tween 20, 0.05% BSA) was dispensed into white 1536 well plates. Twenty-three nL of compound was delivered by a pin tool and 2 uL of luciferase detection mix (Kinase-Glo, Promega)) was added. Following 8-minute incubation at ambient temperature, luminescence was measured by a ViewLux (Perkin Elmer) at 5 seconds exposure/plate. Data were normalized to the controls for basal activity (DMSO only) and 100% inhibition (40 uM SIB 1757) and curve fitting was performed using Hill equation.
# Potency means the concentration at half of the fitted maximal effect.
row,SMILES,Potency
1,COc1ccc(N2C(=O)c3ccccc3C2=O)cc1,inactive
2,Nc1ncnc2c1ncn2C1OC(COP(=O)(O)O)C(O)C1O (stereo not given),4.61 µM (active)
3,O=C1CCc2cc(S(=O)(=O)Nc3ccc(F)cc3)ccc2N1,inactive
4,O=C1c2ccccc2C(=O)N1c1ccc2ccccc2n1,inactive
5,Cc1ccc(NS(=O)(=O)c2ccc3c(c2)CCO3)cc1C,inactive
6,COc1ccc(N=Nc2n(C)c3ccccc3[n+]2C)cc1,10.3 µM (active)
7,Oc1ccc(C23CC4CC(CC(C4)C2)C3)cc1O,inactive
8,O=C1c2ccccc2C(=O)N1c1cccc(Cl)c1,inactive
9,c1c2c(cc3sc(N4CCCCC4)nc13)OCO2,10.3 µM (active)
10,CC(=O)N1CCCc2cc(S(=O)(=O)Nc3ccc(C)c(C)c3)ccc21,inactive
11,O=C1CCc2cc(S(=O)(=O)Nc3ccc(-c4ccccc4)cc3)ccc2N1,inactive
12,O=C1c2ccccc2C(=O)N1c1ccncc1,inactive
13,Cc1ccc(NS(=O)(=O)c2ccc3c(c2)oc(=O)n3C)cc1C,inactive
14,O=C1CCc2cc(S(=O)(=O)Nc3cccc4ccccc34)ccc2N1,inactive
15,Cc1ccc(NS(=O)(=O)c2ccc(Cl)cc2)cc1C,inactive
16,CCOc1ccc(C(=O)O/N=C(\N)c2ccccn2)cc1,5.8 µM (active)
17,O=C1CCc2cc(S(=O)(=O)Nc3ccc4c(c3)OCCO4)ccc2N1,inactive
18,Cc1ccccc1-c1nc(-c2ccccn2)no1,4.61 µM (active)
19,COc1cccc(OC2=NS(=O)(=O)c3ccccc32)c1,inactive
20,Cc1ccc(NS(=O)(=O)c2ccc3c(c2)CCN(C(=O)C(F)(F)F)C3)cc1C,inactive

row,SMILES,Potency
1,CSc1cc2c(s1)c1cnn(Cc3cccc(O)c3)c(=O)c1n2C,inactive
2,Cc1ccc(NS(=O)(=O)c2ccc(F)cc2)cc1C,inactive
3,O=C1CCc2cc(S(=O)(=O)Nc3cccc(F)c3)ccc2N1,inactive
4,O=C1CCc2cc(S(=O)(=O)Nc3cccc(C(F)(F)F)c3)ccc2N1,inactive
5,Cc1cc(C)n2c(Nc3ccccc3)c(-c3ccc(C)o3)nc2n1,inactive
6,O=C(/C=C1\C(=O)Nc2ccccc21)/C=C1\C(=O)Nc2ccccc21,inactive
7,CCNc1cccc(S(=O)(=O)N2CCN(S(=O)(=O)c3ccc4c(c3)OCCO4)CC2)c1,inactive
8,Cc1ccc(NS(=O)(=O)c2cc3c(cc2F)NC(=O)CC3)cc1C,inactive
9,O=C1c2ccccc2C(=O)N1Cc1ccncc1,inactive
10,O=S1(=O)N=C(Oc2ccc(Cl)cc2)c2ccccc21,inactive
11,Cc1ccc(C(=O)/C=C/C(=O)c2ccc(C)cc2)cc1,inactive
12,Cc1ccc(S(=O)(=O)/N=C2/C=C(Sc3ncn[nH]3)C(=O)c3ccccc32)c(C)c1,inactive
13,O=C1c2ccccc2C(=O)N1C1CCCCC1,inactive
14,Cc1ccc(NS(=O)(=O)c2cccc(F)c2)cc1C,inactive
15,Cc1ccc(NS(=O)(=O)c2ccc3[nH]c(=O)[nH]c3c2)cc1C,inactive
16,O=S1(=O)N=C(Oc2cccc(Cl)c2)c2ccccc21,inactive
17,Cc1cccc(NS(=O)(=O)c2ccc3c(c2)CCC(=O)N3)c1,inactive
18,Cc1ccc(NS(=O)(=O)c2ccc3c(c2)CC(=O)N3C)cc1C,inactive
19,O=C1c2ccccc2C(=O)C1c1ccnc2ccccc12,inactive
20,Cc1ccc(NS(=O)(=O)c2cc3c(cc2N2CCCCC2)NC(=O)CC3)cc1C,inactive
